system: H1 OCT4-GFP hESC; experiment: survival Z score in repeat assay, Calcein AM perimeter-filtered objects (vs plate mean) (Z score (SD)); higher = more surviving cells, active = 3 or more; details: 10 µM, 2 days, cells per well: 1500, rescreen
Procedure: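 Top perimeter-filtered hits were cherry-picked and rescreened in the same Calcein AM assay (H1 OCT4-GFP hESCs, 1500 cells/well, 10 µM, 2 days, objects with perimeter ≥100 µm). Results are per-plate Z scores; a hit is Z ≥3.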

Structure (SMILES)	survival Z score in repeat assay
O=S(=O)(c1cccc2cnccc12)N1CCCNCC1	4.63 (active)
CC(N/C(=N\C#N)Nc1ccncc1)C(C)(C)C (configuration not stated) [Pinacidil]	0.345 (inactive)
